Source: PubChem BioAssay AID1626 (SRMLSC, 2009)
The whole screen tested about 220,000 compounds, of which about 2,000 (0.91%) were called active. Another 2% or so got no clear call; they are omitted. A selection follows. Potency and affinity values are given separately. A number with no mark means an inactive call. Cut-off read from the data, not from the text of the source: inconclusive = inhibition above about 80% without an active follow-up result; inactive = below that; test concentration not stated here.

Assay: M. tuberculosis H37Rv growth inhibitors, H37Rv strain (AID 1626);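 note: bacteria incubated seven days before Alamar blue readout; 0% = bacteria only wells and 100% = bacteria with antibiotic wells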
Conditions: hits give high values, concentration not given here

Row | SMILES | inhibition [%]
1 | Cc1sc2nc(COC(=O)c3cccc(OC(F)F)c3)[nH]c(=O)c2c1C | 11.1
2 | Cc1cc([N+](=O)[O-])ccc1NC(=O)/C=C/c1cccs1 | -0.49
3 | COc1ccccc1NC(=O)C(=O)N/N=C/c1ccc([N+](=O)[O-])s1 | 4.5
4 | Cc1ccc(NC(=O)COC(=O)c2ccc([N+](=O)[O-])s2)c(C)c1 | 9.26
5 | Cc1ccccc1NC(=O)/C=C/c1cccs1 | -3.01
6 | CCNc1nc(NCC)nc(SCCOc2ccc(C)cc2)n1 | 15.1
7 | COc1ccc(S(=O)(=O)NCC2CCCN(C(=O)c3ccco3)C2)cc1 (configuration not stated) | -5.58
8 | Cc1cc(CNC(=O)CC2C(=O)NCCN2CC(c2ccccc2)c2ccccc2)on1 (configuration not stated) | 1.54
9 | Cn1ncc2c(Nc3ccccc3Cl)nc(Nc3ccccc3Cl)nc21 | 29.2
10 | Cn1ncc2c(Nc3ccc(O)cc3)nc(Cl)nc21 | -3.66
11 | COc1ccc(-n2c(SCC(=O)O)nc3sc4c(c3c2=O)CCC4)cc1 | -7.18
12 | Cc1nc2ccccc2n1Cc1n[nH]c(=S)n1-c1ccc(Cl)cc1 | -9.13
13 | CCCn1c(Nc2ccc(Cl)cc2)nc2ccccc21 | 3.28
14 | CCc1c(C)[nH]n(-c2nc(-c3ccccc3)cs2)c1=O | 5.2
15 | NS(=O)(=O)c1ccc(N=Nc2c(-c3ccccc3)[nH]n(-c3nc(-c4ccccc4)cs3)c2=O)cc1 | 15.4
16 | CC(C)[C@H](NC(=O)NCc1ccc(F)cc1)C(=O)O | -4.85
17 | COc1ccc(C(NC(=O)c2ccc(F)cc2)c2ccccc2)cc1 (configuration not stated) | -2.49
18 | COc1ccc(-c2noc(CCCC(=O)Nc3cccnc3)n2)cc1OC | -1.27
19 | COc1ccc(CNc2ccc3c(c2)CCC3)cc1OC | 45.5
20 | CCOc1cc(CNc2ccc3c(c2)CCC3)ccc1OC | 46.6
21 | CC(NC(=O)c1ccc(OC2CCN(S(=O)(=O)N(C)C)CC2)cc1)C1CC1 (configuration not stated) | -9.26
22 | CC(=O)c1ccc(N(C(=O)Cn2nnc3ccccc32)C(C(=O)NC2CCCCC2)c2cn(C)nc2C)cc1 (configuration not stated) | -5.66
23 | Clc1nc(-c2cccnc2)nc2scc(-c3ccccc3)c12 | 8.19
24 | Clc1ncnc2scc(-c3ccccc3)c12 | -11.5
25 | O=C(COC(=O)c1ccc(Br)o1)Nc1nc2ccccc2s1 | -3.5
26 | O=C(OCc1nc2ccccc2s1)c1ccccc1O | 16.7

Row | SMILES | inhibition [%]
27 | Nc1ccc(C(=O)OCc2nc3ccccc3s2)cc1 | -2.83
28 | O=C(COC(=O)c1ccco1)Nc1nc2ccccc2s1 | -0.64
29 | CC(OC(=O)C(NC(=O)c1ccco1)C(C)C)C(=O)Nc1ncc(Cl)cc1Cl (configuration not stated) | -14.4
30 | Cc1c(N=Cc2nc3ccccc3n2C)c(=O)n(-c2ccccc2)n1C | -8.83
31 | CCN(CC)Cc1cc(C(=O)O)c(C)o1 | -8.95
32 | Cc1ccc(C2(C)NC(=O)N(Cc3c(C)noc3C)C2=O)cc1 (configuration not stated) | -0.8
33 | O=C(Nc1ccc([N+](=O)[O-])cn1)C1CC1 | 5.22
34 | O=C(NCc1cccc(Cl)c1)c1ccco1 | 0.19
35 | CC1CN2c3ccc([N+](=O)[O-])cc3CC3(C(=O)N(C)C(=O)N(C)C3=O)C2C(C)O1 (configuration not stated) | -12.5
36 | CN1c2ccc([N+](=O)[O-])cc2CC2(C(=O)NC(=O)NC2=O)C1c1ccccc1 (configuration not stated) | 0.68
37 | CN1C(=O)N(C)C(=O)C2(Cc3cc([N+](=O)[O-])ccc3N(C)C2c2ccccc2)C1=O (configuration not stated) | -13.2
38 | CN1c2ccc([N+](=O)[O-])cc2CC2(C(=O)NC(=O)N(c3ccccc3)C2=O)C1c1ccccc1 (configuration not stated) | 76.5
39 | COc1ccc2nc(C)cc(Sc3nc4ccccc4s3)c2c1 | 0.98
40 | COc1ccc(Cl)cc1N1C(=O)C2CCCN2C1c1sccc1C (configuration not stated) | -9.7
41 | CCCCC(Sc1nc(N)c(NC(=O)c2ccc(OC)cc2)c(=O)[nH]1)C(=O)O (configuration not stated) | -2.8
42 | Cc1ccc(OCC(=O)Nc2ccc(S(=O)(=O)Nc3ccccn3)cc2)c(C)c1 | -1.52
43 | COc1ccc(/C=N/NC(=O)C(C)Sc2ccccn2)cc1[N+](=O)[O-] (configuration not stated) | -3.03
44 | CCOc1cccc(CN2CCCC(CCC(=O)NCc3ccccc3F)C2)c1O (configuration not stated) | -1.53
45 | CC1CCc2c(sc3nc(CSc4nnnn4C)[nH]c(=O)c23)C1 (configuration not stated) | 42.6
46 | CCCCNC(=O)Nc1cnn(CC)c1C(N)=O | -2.68
47 | O=C1O/C(=C/c2ccccc2)c2ccccc21 | 2.2
48 | O=C1O/C(=C\c2ccccc2)c2ccccc21 | 1.65
49 | Nc1nnc(SCC(=O)N2CCN(c3ccccc3)CC2)n1-c1ccccc1 | -16.5
50 | Cc1[nH]nc2c1C(=O)CCC2 | -7.75
51 | O=c1ccnc(Sc2ncccc2[N+](=O)[O-])[nH]1 | 7.87
52 | CC(C)(C)n1cnnc1Sc1ncccc1[N+](=O)[O-] | -0.66

Row | SMILES | inhibition [%]
53 | CC(C)(C)c1csc(Sc2ncccc2[N+](=O)[O-])n1 | 7.08
54 | Nc1nnc(Sc2ccc(Cl)cc2[N+](=O)[O-])s1 | 6.61
55 | Cc1ccc(N/C=C(\C#N)S(=O)(=O)c2ccccc2)cc1 | 1.01
56 | CC(=O)c1cc(-c2ccc(F)cc2)n(CCC(=O)Nc2cc(C)[nH]n2)c1C | 5.45
57 | Cn1c(N)c(-c2nc3cccnc3n2C)sc1=S | 2.49
58 | COc1cccc(OC)c1C(=O)Nc1cc(C)nn1-c1nc2ccccc2[nH]1 | 53.2
59 | O=C(Nc1nc2ccccc2[nH]1)c1cccs1 | 56.3
60 | COc1ccc(C(=O)Nc2cc(C)nn2-c2nc3ccccc3[nH]2)c(OC)c1 | 57.3
61 | Cc1cc(NC(=O)c2ccccc2)n(-c2ccccc2)n1 | -5.06
62 | CC(=O)Nc1nc2ccccc2[nH]1 | -9.36
63 | Cc1cc(NC(=O)c2cccs2)n(-c2nc3ccccc3[nH]2)n1 | 94.8
64 | Cc1cc(NC(=O)c2ccccc2F)n(-c2nc3ccccc3[nH]2)n1 | 55.8
65 | Cc1cc(NC(=O)c2ccc(C)s2)n(-c2nc3ccccc3[nH]2)n1 | 83.6
66 | OCC1(Cc2ccccc2)CCN(Cc2ccc(C(F)(F)F)cc2)CC1 | 10.2
67 | CC1(C)C(c2ccc(Cl)cc2)=[N+]([O-])C2(CCCC/C2=N\O)N1O (configuration not stated) | 2.14
68 | O=C(N/N=C/c1cc(Br)cs1)c1ccc2c(c1)OCCO2 | 6.73
69 | O=C(CSc1nnc(-c2ccco2)n1CC1CCCO1)c1ccc(F)cc1 (configuration not stated) | -15.7
70 | N#CCSc1nc2ccccc2c(=O)n1CC1CCCC1 | -2.18
71 | CC(Sc1ccc(Br)cc1)C(N)=O (configuration not stated) | -7.76
72 | Cc1nc(N(C)C)c2sc(=S)n(-c3ccccc3)c2n1 | 0.72
73 | C/C(=N\NS(=O)(=O)c1ccc([N+](=O)[O-])cc1)c1ccc(NC(=O)c2ccco2)cc1 | -1.1
74 | C=CCNC(=O)CSc1nnc(-c2ccccc2Br)n1-c1cccc(C(F)(F)F)c1 | 5.16
75 | Cc1cc(NC(=O)c2ccc(F)cc2F)n(-c2nc3ccccc3[nH]2)n1 | 4.49
76 | Cc1cc(NC(=O)/C=C/c2ccccc2Cl)n(-c2nc3ccccc3[nH]2)n1 | 66.7
77 | CCOc1ccccc1OCC(=O)Nc1nc2ccccc2[nH]1 | 9.65
78 | O=C(Nc1nc2ccccc2[nH]1)c1ccc([N+](=O)[O-])cc1 | 75

Row | SMILES | inhibition [%]
79 | Cc1cc(C)c(OCC(=O)Nc2nc3ccccc3[nH]2)c(C)c1 | 9.75
80 | COc1cc(C(=O)Nc2nc3ccccc3[nH]2)cc(OC)c1OC | 75.8
81 | COc1cccc(C(=O)Nc2nc3ccccc3[nH]2)c1 | 46.1
82 | O=C(NCCc1nc2ccccc2[nH]1)c1ccc(Cl)c([N+](=O)[O-])c1 | -1.68
83 | COCCn1c(SCC(=O)Nc2sc(C)c(C)c2C#N)nnc1-c1ccc(OC)cc1 | -11.5
84 | CC(C)(C)C1CCc2onc(C(=O)O)c2C1 (configuration not stated) | -7.72
85 | C/C(=N\NC(=O)Cc1c(C)[nH][nH]c1=O)c1ccc2ccccc2c1 | -1.62
86 | CC(C)C(=O)NNC(=O)c1cc2sccc2s1 | -9.47
87 | Cc1cc(Br)c(NC(=O)CCl)c(Br)c1 | 10
88 | CC(=O)Nc1sc(N/N=C\c2ccco2)nc1-c1cccs1 | 2.35
89 | Cc1ccc(CONC(=O)c2ccc(OC(F)F)cc2)cc1 | -0.18
90 | CC1(C)C(c2ccccc2)=[N+]([O-])CN1O | -10.2
91 | Cc1cc(C)n(-c2nc3ccccc3[nH]c2=O)n1 | -9.01
92 | O=S(=O)(N/N=C/c1cccc(OC2CSC2)c1)c1ccccc1 | 2.91
93 | O=C(NCCCN1CCCC1=O)Nc1ccc(Cl)cc1 | -8.24
94 | Cc1c(C(=O)Nc2ccc3c4c(cccc24)CC3)cccc1[N+](=O)[O-] | 13.3
95 | O=C(Nc1nc2c(s1)CCCC2)c1cc(-c2ccccc2)nc2ccccc12 | 14.1
96 | O=C(Nc1nc(-c2ccc(F)c(F)c2)cs1)c1cnccn1 | 10.2
97 | O=C(Nc1nc2c(s1)CCCC2)c1cc(-c2ccncc2)nc2ccccc12 | 10.1
98 | O=C(Nc1nccs1)c1cc(-c2ccncc2)nc2ccccc12 | -1.16
99 | O=C(Nc1nccs1)c1cc(-c2ccccc2)nc2ccccc12 | 19
100 | Cc1ccc(-c2cc(C(=O)Nc3ccc(S(=O)(=O)Nc4nccs4)cc3)c3ccccc3n2)c(C)c1 | 69.9
101 | Cc1ccc(-c2cc(C(=O)Nc3nccs3)c3ccccc3n2)o1 | 12.8
102 | Cc1csc(NC(=O)c2cnccn2)n1 | -4.5
